Laboratory results as given in PubChem BioAssay (NCATS).
Inconclusive results are not listed. Activity calls are given as the source filed them. The call rests on the fitted dose curve; in most records, active means well fitted curve in the direction sought with a large enough effect; inconclusive means small, poorly fitted or top-dose-only effect, or another doubt; inactive means no such curve, though single readings can be large; an effect the other way counts as inactive or inconclusive.

Experiments:
[1] = biological target: Calcium and integrin-binding protein 1 (Homo sapiens) (UniProt Q99828); assay: Primary qHTS for Identification of Calcium Integrin Binding Protein 1 (CIB1) Competitor (AID 1508620);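 further: GST tagged CIB1 binding a fluorescein labelled alphaIIb integrin peptide tracer; top concentration of the series differs between compounds; on the % scale 0 is the no-effect control and ±100 the full control effect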
Sequence of Calcium and integrin-binding protein 1 (Homo sapiens) (Q99828 whole entry, looked up): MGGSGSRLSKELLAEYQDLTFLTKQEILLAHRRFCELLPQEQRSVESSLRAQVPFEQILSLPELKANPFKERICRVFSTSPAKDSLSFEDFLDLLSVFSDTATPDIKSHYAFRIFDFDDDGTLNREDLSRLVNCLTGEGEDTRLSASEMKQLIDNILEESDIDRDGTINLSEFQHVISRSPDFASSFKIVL
Outline: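 Fluorescence polarization competition: CIB1-GST (1 uM final) preincubated with compound 15 min at room temperature, then FITC-labeled alphaIIb peptide (100 nM final) added for another 15 min. Polarization read at Ex 480/Em 540.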

[2] = Primary qHTS for inhibitors of nuclear receptor binding SET domain protein 2 (NSD2) in an isogenic RCH-ACV NSD2 p.E1099K mutant (9B) (AID 1645876); further: on the % scale 0 is the no-effect control and ±100 the full control effect; nearly all actives have a fitted effect of over 70% in size
[3] = biological target: Luciferin 4-monooxygenase (Photinus pyralis) (UniProt P08659); assay: Primary firefly luciferase (FLuc) qHTS assay for identification of artifact compounds. (AID 1845220); conditions: outcome: dose series up to 54.1 µM unless noted; further: nearly all actives have a fitted effect of over 60% in size
Outline: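 qHTS, 15 min compound preincubation with substrate (10 uM luciferin, 10 uM ATP) at RT, then 10 nM FLuc; 5 min; luminescence; % inhibition vs no-enzyme/DMSO controls, 4-parameter Hill fit.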

[4] = test system: Nanoluciferase (engineered Oplophorus gracilirostris luciferase); assay: Primary Nanoluciferase (NLuc) qHTS assay for identification of artifact compounds. (AID 1845222)
Outline: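 Luminescence read-out of secreted NLuc in S16 cell conditioned medium (1:55); compounds tested with 15 min RT preincubation, then Nano-Glo substrate 1:100, 5 min. % inhibition vs no-enzyme and DMSO controls, 4-parameter Hill fit.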

[5] = test system: CRL-7250; assay: Cytotoxic Profiling of Annotated Libraries Using Quantitative High-Throughput Screening (AID 1296008); conditions: Five cell lines viability, CellTiter-Glo ATP luminescence, 48-72 h; max response: active compounds read low; further: nearly all actives have a fitted effect of over 60% in size; on max response: on the % scale 0 is the no-effect control and ±100 the full control effect
Outline: (§1)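 Compounds were pin-transferred onto cells and incubated 48 or 72 hr at 37 degree Celsius, 95% humidity. CellTiter-Glo was added, plates sat 10 min at room temperature, then ATP-coupled luminescence was imaged as the viability read-out.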

[6] = test system: HEK293; assay: as above; conditions: Five cell lines viability, CellTiter-Glo ATP luminescence, 48-72 h; max response: active compounds read low
Outline: as §1

[7] = test system: HaCat; assay: as above; conditions: Five cell lines viability, CellTiter-Glo ATP luminescence, 48-72 h; max response: active compounds read low
Outline: as §1

[8] = test system: NIH3T3; assay: as above; conditions: Five cell lines viability, CellTiter-Glo ATP luminescence, 48-72 h; max response: active compounds read low
Outline: as §1

[9] = test system: C33A; assay: Primary qHTS to identify gynecologic anti-cancer compounds using libraries of approved drugs and bioactive compounds (AID 1345084); conditions: Gynecologic cancer cell panel viability, ATPlite luminescence, 48 h; series mostly up to 57.5 µM; further: on the % scale 0 is the no-effect control and ±100 the full control effect; nearly all actives have a fitted effect of over 55% in size
Outline: (§2)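 48 h compound exposure at 37 C, 5% CO2; five-point qHTS. ATPlite luminescence readout of cell ATP.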

[10] = test system: CAOV3; assay: as above; conditions: Gynecologic cancer cell panel viability, ATPlite luminescence, 48 h; series mostly up to 57.5 µM
Outline: as §2

[11] = test system: CASKI; assay: as above; conditions: Gynecologic cancer cell panel viability, ATPlite luminescence, 48 h; series mostly up to 57.5 µM
Outline: as §2

[12] = test system: Es-2; assay: as above; conditions: Gynecologic cancer cell panel viability, ATPlite luminescence, 48 h; series mostly up to 57.5 µM
Outline: as §2

[13] = test system: Hek293T; assay: as above; conditions: Gynecologic cancer cell panel viability, ATPlite luminescence, 48 h, control line for the selectivity index; series mostly up to 57.5 µM
Outline: as §2

[14] = test system: JEG-3; assay: as above; conditions: Gynecologic cancer cell panel viability, ATPlite luminescence, 48 h; series mostly up to 57.5 µM
Outline: as §2

[15] = test system: OV90; assay: as above; conditions: Gynecologic cancer cell panel viability, ATPlite luminescence, 48 h; series mostly up to 57.5 µM
Outline: as §2

[16] = test system: PA-1; assay: as above; conditions: Gynecologic cancer cell panel viability, ATPlite luminescence, 48 h; series mostly up to 57.5 µM
Outline: as §2

[17] = test system: Tov-21-G; assay: as above; conditions: Gynecologic cancer cell panel viability, ATPlite luminescence, 48 h; series mostly up to 57.5 µM
Outline: as §2

[18] = test system: Tov112D; assay: as above; conditions: Gynecologic cancer cell panel viability, ATPlite luminescence, 48 h; series mostly up to 57.5 µM
Outline: as §2

[19] = P-glycoprotein substrates identified in KB-8-5-11 adenocarcinoma cell line, qHTS therapeutic library screen (AID 1346987); further: on the % scale 0 is the no-effect control and ±100 the full control effect; nearly all actives have a fitted effect of over 65% in size
Outline: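 Compounds are pinned in dose-response onto KB-8-5-11 cells (500 cells/well, colchicine-free medium) and left 72 h at 37 degree C. CellTiter-Glo luminescence then yields AC50 values.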

[20] = biological target: Phospholipid hydroperoxide glutathione peroxidase GPX4 (Homo sapiens) (UniProt P36969); assay: Primary qHTS Assay for Inhibitors of Recombinant Selenoprotein Glutathione Peroxidase 4 (GPX4) (AID 1845192); further: nearly all actives have a fitted effect of over 65% in size
Sequence of Phospholipid hydroperoxide glutathione peroxidase GPX4 (Homo sapiens) (P36969 whole entry, looked up): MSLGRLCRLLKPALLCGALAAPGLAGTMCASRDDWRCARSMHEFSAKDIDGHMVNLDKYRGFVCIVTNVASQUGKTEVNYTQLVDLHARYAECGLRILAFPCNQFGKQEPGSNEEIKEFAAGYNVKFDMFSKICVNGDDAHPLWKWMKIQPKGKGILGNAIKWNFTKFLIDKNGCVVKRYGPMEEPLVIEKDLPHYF
Outline: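 qHTS, GR-coupled: GPX4 200 nM + cpd 30 min RT → GSH 1 mM, NADPH 0.5 mM, GR 100 nM → CHP 0.5 mM start; fluor 340/450 at t0 and t15 min; no-enzyme wells as control.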

C=C1[C@@]23C(=O)O[C@H](C)[C@]24O[C@@]2(C(=C)[C@]5(C=CC(=O)OC5(C)C)CC[C@]32C)[C@H](O)[C@@]1(C)OC4=O
inactive: Potency [1] | Potency [2] | outcome [3] | Potency [4] | max response [5] -20.6% | max response [6] -10.4% | outcome [7] | max response [8] 0.197% | Potency [9] | Potency [10] | Potency [11] | Potency [12] | Potency [13] | Potency [14] | Potency [15] | Potency [16] | Potency [17] | Potency [18]

C[C@]12CCC(=O)C=C1CC[C@@H]1[C@@H]2[C@@H](O)C[C@]2(C)C(=O)CC[C@@H]12
inactive: Potency [19] | Potency [1] | Potency [2] | Potency [20] | outcome [3] | Potency [4] | outcome [5] | max response [6] -2.71% | max response [7] -8.66% | max response [8] 2.17% | Potency [9] | Potency [10] | Potency [11] | Potency [12] | Potency [13] | Potency [14] | Potency [15] | Potency [16] | Potency [17] | Potency [18]

C1=C(c2cnc[nH]2)c2ccsc2CC1
inactive: Potency [1] | Potency [2] | Potency [20] | outcome [3] | Potency [4] | max response [5] 4.29% | max response [6] -1.06% | outcome [7] | max response [8] -2.31% | Potency [9] | Potency [10] | Potency [11] | Potency [12] | Potency [13] | Potency [14] | Potency [15] | Potency [16] | Potency [17] | Potency [18]

COc1cc(N2CCN(C)CC2)ccc1N
inactive: Potency [19] | Potency [1] | Potency [20] | outcome [3] | Potency [4] | max response [5] 0.376% | max response [6] -21.4% | max response [7] 1.34% | max response [8] -6.74% | Potency [9] | Potency [10] | Potency [11] | Potency [12] | Potency [13] | Potency [14] | Potency [15] | Potency [16] | Potency [17] | Potency [18]

CN1CCc2cc3c(cc2[C@H]1[C@@H]1OC(=O)c2c1ccc1c2OCO1)OCO3
inactive: Potency [19] | Potency [1] | Potency [2] | Potency [20] | outcome [3] | Potency [4] | max response [5] -0.453% | max response [6] -2.62% | outcome [7] | max response [8] -16.9% | Potency [9] | Potency [10] | Potency [11] | Potency [12] | Potency [13] | Potency [14] | Potency [15] | Potency [16] | Potency [17] | Potency [18]
